Hits are enriched below; roughly 7.3% of the tested compounds scored in any of these assays.
FMDV inh – antivirals against foot and mouth disease virus; FMDV antiviral cell-based qHTS; 410,000 tested, 1.2% active; AID 1159524; Potency, µM (titrated, usually from 57.9 µM), inactives show at the top dose activity change, negative = inhibition, hits mostly inhibitors; calls by dose curve; tested in HEK293T cells; also: read-out not given here; potency is read from the fitted curve at half-maximal effect; nearly all actives have a fitted effect of over 45% in size
AmpC detergent – AmpC beta-lactamase inhibition with detergent present. P00811. AmpC hydrolysis of nitrocefin, absorbance 480 nm, 0.01% Triton. Potency, µM (top dose mostly 114 µM), without a hit: at the top dose activity change, negative = inhibition, usual class: inhibitors. 370,000 tested, 0.041% active. AID 485294;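 also: potency is read from the fitted curve at half-maximal effect; 0% = no-compound wells and -100% = no-enzyme wells; nearly all actives have a fitted effect of over 25% in size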
Target sequence (P00811 whole entry, looked up): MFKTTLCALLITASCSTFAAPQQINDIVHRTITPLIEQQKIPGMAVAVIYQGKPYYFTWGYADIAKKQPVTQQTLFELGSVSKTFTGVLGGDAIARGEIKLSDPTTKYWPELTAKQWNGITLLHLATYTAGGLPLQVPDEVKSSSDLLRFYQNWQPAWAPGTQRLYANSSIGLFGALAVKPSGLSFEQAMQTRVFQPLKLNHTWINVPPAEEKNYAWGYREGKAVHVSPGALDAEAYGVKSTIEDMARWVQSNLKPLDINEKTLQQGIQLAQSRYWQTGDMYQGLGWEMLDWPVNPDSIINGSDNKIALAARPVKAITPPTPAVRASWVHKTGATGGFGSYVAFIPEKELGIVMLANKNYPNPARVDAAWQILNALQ
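AmpC (5.3 nM in the dispensed reagent) in 20 mM phosphate pH 7.0 with 0.01% (detergent screen) or 0.0001% Triton X-100 was preincubated with compounds for 15 min at room temperature. Nitrocefin was then added from an 800 uM solution, and hydrolysis was followed at 480 nm.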
AmpC inh no detg – blocks E. coli AmpC beta-lactamase in detergent-free assay; AmpC nitrocefin hydrolysis, absorbance 480 nm, 0.0001% Triton; 330,000 tested, 0.52% active; P00811; Potency, µM (top dose mostly 57.1 µM), without a hit: at the top dose activity change, negative = inhibition, usual class: inhibitors;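 also: potency is read from the fitted curve at half-maximal effect; plate controls were no compound for no effect and no enzyme for full effect; nearly all actives have a fitted effect of over 20% in size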
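20 mM phosphate pH 7.0 + 0.01% (detergent screen) or 0.0001% Triton X-100; 5.3 nM AmpC reagent; cpd preinc 15 min RT; nitrocefin (800 uM stock) to start; A480 q20 s × 4 min; Activity was normalised to no-enzyme and no-compound control wells.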
HCMV inh – blocks human cytomegalovirus replication; 410,000 tested, 4.5% active; HFF cells, HCMV-luciferase reporter, 72 h; hits give low values; activity change, negative = inhibition, % at 57.5 µM; AID 1259415; in the data active = activity change below about -60%; inconclusive = no clear call, values can overlap the other calls; inactive = above about -39%
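Two compound doses tested in HFFs infected with HCMV-luciferase, MOI 1 PFU/cell, 72 h at 37C. Lysate luminescence read with OneGlo; data normalized against buffer-only and 10uM Salinomycin inhibitor controls.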
HCV inh – blocks hepatitis C virus; 340,000 tested, 3.4% active; Huh7.5.1 HCVcc-Cre infection, luciferase reporter, 44 h; Potency, µM (top dose mostly 41.8 µM), without a hit: top-dose activity change, negative = inhibition, actives largely listed as inhibitors; also: potency is read from the fitted curve at half-maximal effect
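Infectious HCVcc-Cre (~0.5 moi) was added to cells just after compound, with cells seeded 4 h earlier at 1,000 per well. Luciferase activity after 44 h culture reported infection; substrate was incubated 15 min at room temperature before reading.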
Starred values were filed as active, the others as inactive; ? = inconclusive; · = not tested or not shown; ! = not confirmed by another sample; [ ] = another dose, or the depositor's remark. Unless noted, calls follow the shape of the dose curve; as a rule, active = well fitted curve in the direction sought with a large enough effect; inconclusive = small, poorly fitted or top-dose-only effect, or another doubt; inactive = no such curve, though single readings can be large; an effect the other way counts as inactive or inconclusive. Unless noted, % is scaled to controls: 0 for no effect and ±100 for the full control effect.

SMILES	FMDV inh	AmpC detergent	AmpC inh no detg	HCMV inh	HCV inh
Cn1c(N2CCOCC2)c(/C=N/OC(=O)c2ccc(F)cc2)c2ccccc21	-10%	6%	-15%	-95*	3.5µM*
CC(=O)c1ccccc1NC(=O)COC(=O)/C(=C/c1ccccc1)n1nnnc1C	22µM*	-7%	-2%	0	-3%
CCCS(=O)(=O)NCc1c(C)ncc2c1CCN(C(=O)/C=C/c1ccc(F)cc1F)C2	3%	·	·	·	·
CCCCSc1nc(-c2ccc(OC)cc2)ccc1C#N	-4%	-4%	·	2	·
COc1ccc(S(=O)(=O)N2CCOCC2)cc1NC(=O)C1CC1	0%	·	-11%	-15	4%
CC(=O)Oc1cc2c(C(=O)NCc3ccncc3)c(C)oc2c2ccccc12	-6%	5%	85%	6	11µM*
CCOc1ccc(-c2[nH]ncc2-c2ccc(Cl)cc2)c(O)c1	-15%	-1%	-48%	-86*	-12%
Clc1cccc(OCCN2CCN(CCOc3cccc(Cl)c3)CC2)c1	?	?	140%	-96*	?
CN(C)c1ccc(C(=O)Nc2c(C(=O)NC(C)(C)C)oc3ccccc23)cc1	-18%	22%	·	-9	·
CCOC(=O)C1=C(C)NC(=S)NC1c1ccc(-c2ccc(Cl)cc2)o1 (centres undefined)	?	-8%	-54%	-32	?
O=C1C(=O)N(C2CCN(S(=O)(=O)c3ccccc3)CC2)CCN1Cc1ccccc1	-15%	4%	·	5	·
Cc1cccc(N(C(=O)c2csnn2)C(C(=O)NC2CCCCC2)c2ccccn2)c1C (centres undefined)	3%	-5%	120%	12	?
COc1ccc(CNC(=O)c2cc3cc(C)ccc3n2C)cc1	5%	14%	·	-79*	·
COC(=O)[C@H]1[C@H](CO)[C@H]2Cn3c(ccc(Br)c3=O)[C@@H]1N2S(=O)(=O)c1cn(C)cn1	·	·	·	-10	·
C[C@H]1[C@@H](NS(=O)(=O)c2ccc(-c3ccccc3)cc2)CC[C@@]23CCCN2C(=O)CCC[C@@H]13	·	·	·	10	·
COC(c1ccc2c(c1)CN(C(=O)Cn1nc(C)c3ccccc3c1=O)CCO2)C1CCCCC1 (centres undefined)	-18%	·	·	·	·
CN1C(=O)CSc2ccc(NC(=O)N3CCN(c4ccccn4)CC3)cc21	?	1%	-42%	-18	?
Cc1ccc(NC(=S)NCCc2c[nH]c3ccccc23)cc1	39%	-1%	-36%	1	?
O=C(Nc1ccccc1C(F)(F)F)c1cc2ccccc2o1	62%	-11%	-12%	61	-19%
O=C1C(=O)N(C(CCc2ccccc2)c2nnnn2Cc2ccccc2)c2ccccc21 (centres undefined)	·	·	·	38	·
Cc1cc(Cl)c(S(=O)(=O)NC2CCCCC2)cc1OCC(=O)Nc1nncs1	-8%	12%	-17%	-28	-18%
COc1ccc(CC(=O)Nc2cc(S(=O)(=O)N3CCCCC3)ccc2C)cc1OC	?	0%	3%	-69*	10µM*
CCOc1cc(CNCCc2ccc(S(N)(=O)=O)cc2)ccc1OCc1ccccc1	?	-1%	7%	?	13µM*
COC(=O)CNc1nc(-c2ccncc2)nc2ccccc12	-22%	-1%	-18%	123	-32%
Cc1cccc(NC(=O)CNC(=O)Cn2ncc(Cl)c(Cl)c2=O)c1C	22µM*	·	-21%	·	0.71µM*
SMILES	FMDV inh	AmpC detergent	AmpC inh no detg	HCMV inh	HCV inh
Cc1ccccc1C(=O)NC(=O)Nc1ccc(-n2nc(C(F)(F)F)cc2C(F)(F)F)cc1	0%	-1%	·	-3	·
CC1=C(CC(=O)c2ccccc2)C(=O)c2ccccc2C1=O	?	1%	-21%	-99*	?
CCOc1ccccc1NC(=O)c1nc(S(=O)(=O)Cc2ccccc2)ncc1Cl	32µM*	1%	-26%	-109*	?
CCc1ccc(C2=NNC(=Nc3cccc(S(=O)(=O)N(C)C)c3)SC2)cc1	-7%	-7%	-54%	-99*	4.5µM*
CC1CCC2(CC1)NC(=O)N(CC(=O)N1c3ccccc3CC1C)C2=O (centres undefined)	-18%	·	3%	-71*	19%
Oc1c(C(Nc2ccccn2)c2ccccn2)ccc2cccnc12 (centres undefined)	-20%	?	13%	-85*	?
Cc1ccc(NC(=O)c2cc(NC(=O)c3ccco3)ccc2N2CCCCC2)cc1	-26%	?	-27%	-64*	?
Cc1ccc(/C=C2\C(=O)NC(=S)N(c3ccc(F)cc3)C2=O)s1	?	?	?	88	?
CN1CCN(c2ncnc3scc(-c4ccccc4Cl)c23)CC1	?	-11%	33%	-73*	-16%
CCOc1ccc(N2C(=O)CC(NC3CCN(C(=O)c4cccs4)CC3)C2=O)cc1 (centres undefined)	-15%	0%	-5%	76	12%
Cc1cnc(C)c(-c2cccc3c2OC(CNC(=O)/C=C/c2ccncc2)C3)n1 (centres undefined)	-9%	·	·	·	·
COc1cccc(CNCc2ccccn2)c1OC	·	?	1%	-61*	-7%
CCc1ccc(C(=O)/C=C/c2ccc([N+](=O)[O-])o2)cc1	35µM*	0%	-22%	29	-6%
N#Cc1ccccc1NC(=O)C1SC(=Nc2ccccc2)C(C(=O)Nc2ccc(Cl)cc2)=C1N (centres undefined)	0%	3%	-40%	25	10µM*
Cc1cc2occ(CC(=O)N(C)CC(=O)Nc3ccccc3Br)c2cc1C	-18%	?	12%	-16	6%
O=C(NNC(=O)c1cc2cc(OC(F)(F)F)ccc2[nH]1)c1ccc(Cl)cc1	-2%	6%	-37%	34	-2%
CCC[C@H]1[C@@H](NC(=O)Nc2ccc(C#N)cc2)CC[C@@]23CCCN2C(=O)CCC[C@@H]13	·	·	·	-15	·
O=[N+]([O-])c1cccc(/C=N/Nc2ccccn2)c1	31%	-13%	-4%	?	-5%
CCOc1nc(NCCc2ccc(OC)c(OC)c2)nc(N2CCN(c3ccc(OC)cc3)CC2)n1	-11%	?	-5%	69	2%
C/C(=N\Nc1nc2ccccc2[nH]1)c1ccc([N+](=O)[O-])cc1	-19%	-14%	-34%	-18	10µM*
COc1cccc(-c2nc3c(c(SCC(=O)N4CCOCC4)n2)Cc2c(CO)cnc(C)c2O3)c1	-8%	2%	56%	·	11µM*
Cc1ccc(-c2nnc(Nc3cccc(Br)c3)c3ccccc23)cc1S(=O)(=O)N1CCCCC1	-1%	10%	·	-8	·
C#CC[N+](C)(C)CCCCCCCCC	-10%	?	15%	-95*	?
CC[C@H](C)[C@@H]1NC(=O)[C@H]([C@@H](C)CC)NC(=O)[C@@H](CC(C)C)NC(=O)[C@H](Cc2ccccc2)NC(=O)[C@H](Cc2ccccc2)NC(=O)[C@@H]2CCCN2C(=O)[C@@H]2CCCN2C(=O)[C@H](C(C)C)NC(=O)[C@H](CC(C)C)NC1=O	-10%	·	54%	-80*	-25%
